High-throughput results: PubChem BioAssay, Corson Lab, School of Medicine, Indiana University
Shown is part of a subset that was picked to be rich in hits.
FECH inh: inhibitors of human ferrochelatase, primary screen, biochemical, purified FECH, Ni-mesoporphyrin absorbance. 20,000 compounds, 3.3% hits. calls only at 10 µM (by protocol). Ferrochelatase, mitochondrial (Homo sapiens), P22830. Ni-mesoporphyrin absorbance 550 nm;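 active = enzyme reaction rate more than 3 SD below the solvent-only control wells on the same plate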;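 note: lower slope than DMSO wells means FECH inhibition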
Target sequence (P22830 whole entry, looked up): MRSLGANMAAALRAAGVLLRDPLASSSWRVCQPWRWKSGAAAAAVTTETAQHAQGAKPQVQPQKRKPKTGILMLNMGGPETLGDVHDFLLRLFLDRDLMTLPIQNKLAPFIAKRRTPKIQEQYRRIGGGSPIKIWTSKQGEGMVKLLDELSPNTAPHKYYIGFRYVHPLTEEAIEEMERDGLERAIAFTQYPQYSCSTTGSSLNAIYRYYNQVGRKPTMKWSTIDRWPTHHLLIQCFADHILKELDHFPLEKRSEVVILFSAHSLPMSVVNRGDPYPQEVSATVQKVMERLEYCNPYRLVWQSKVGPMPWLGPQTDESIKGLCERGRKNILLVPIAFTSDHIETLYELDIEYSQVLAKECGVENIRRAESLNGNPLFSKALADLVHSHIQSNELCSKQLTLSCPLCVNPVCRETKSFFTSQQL
An asterisk follows results filed as active; i = inactive; + = active, no number.

SMILES	FECH inh
Cc1ccc(NC(=O)CN2CCN(Cc3ccc(F)cc3Cl)S2(=O)=O)cc1	+
O=C(Nc1nc2n(n1)C(c1ccccc1Cl)C=C(c1ccc(Cl)cc1)N2)c1ccco1 (centres undefined)	+
COCCc1noc(-c2cn(Cc3ccc(Cl)cc3)nn2)n1	i
Cc1cccc(-c2nc3nc(CN4CCN(c5ccc(F)cc5)CC4)cc(=O)n3[nH]2)c1	i
CCc1c(C)nc2ncnn2c1Sc1ccc(NC(=O)c2ccc(OC)c(OC)c2)cc1	+
O=C(NCc1cccnc1Oc1ccccc1)c1ccc(-n2cnnc2)nc1	i
Cc1ccc(N2C(=O)CCS2(=O)=O)cc1S(=O)(=O)N1CCC(C(N)=O)CC1	i
O=C1CN(Cc2ccc(F)cc2)S(=O)(=O)c2ccccc2N1Cc1ccccc1	i
CCc1ccc2c(c1)-c1ccccc1S(=O)(=O)N2CC(=O)Nc1ccccc1OC	i
Cc1cc(C)n(-c2cc(Nc3ccc(Cl)cc3)ncn2)n1	i
COC(=O)CC1=CC(=O)N(CC(=O)Nc2ccc3c(c2)OCCO3)c2ccccc2N1	i
CCCn1ncc(C(=O)N2CCC3(CC2)c2ccccc2[C@@H](N)[C@@H]3O)c1C	i
Cc1ccc2cccc(OCCNS(=O)(=O)NCc3ccccc3)c2n1	i
Cc1ccc(NC(=O)CN2CCCN(Cc3ccc(Cl)cc3)S2(=O)=O)c(C)c1	i
CCn1nc(-c2ccccc2)c(-c2ccccc2)c(C(=O)Nc2ccc(S(N)(=O)=O)cc2)c1=O	+
COc1cc(OC)cc(C(=O)Nc2ccccc2Sc2c(C)c(C)nc3nc(-c4ccccc4)nn23)c1	i
COc1ccc(CC(=O)N(Cc2nc3nc(C)cc(C)n3n2)c2ccc(Cl)cc2)cc1	i
CCCc1c(C)nc2ncnn2c1Sc1ccc(NC(=O)c2ccccc2)cc1	i
CCN1CCN(Cc2cc(=O)n3[nH]c(-c4ccccc4C)nc3n2)CC1	i
Cc1cccc(-n2c(CN3CCN(S(=O)(=O)c4cc(F)cc(F)c4)CC3)nc3cccnc32)c1	i
COc1cccc(Cn2c(CNS(=O)(=O)c3ccc(C)cc3C)nc3cccnc32)c1	i
COc1ccc(NC(=O)CN2CCCN(Cc3ccccc3Cl)S2(=O)=O)cc1Cl	+
C=CCN(C(=O)c1csc(CC)c1)C(C)C	i
CC(=O)c1cccc(NC(=O)CN2CCCN(Cc3cccc(Cl)c3)S2(=O)=O)c1	i
CCN1C(SCC(=O)Nc2cc(C)ccc2OC)=NS(=O)(=O)c2ccccc21	+
SMILES	FECH inh
Cc1cccc(CN2CCN(CC(=O)Nc3ccc(C)cc3C)S2(=O)=O)c1	i
COc1ccc(N2C(=O)CCS2(=O)=O)cc1S(=O)(=O)N(C)c1ccccc1	i
COc1ccccc1Oc1ncccc1CNC(C)CC(F)(F)F (centres undefined)	i
CCn1c(C2CCN(C(=O)NCCc3ccc(OC)cc3)CC2)n[nH]c1=O	i
COc1cccc(NC(=O)CN2CCN(Cc3ccccc3Cl)S2(=O)=O)c1	i
COc1ccc(NC(=O)CN2CCN(Cc3ccccc3C)S2(=O)=O)cc1	i
CCc1cc(Sc2ccc(NC(=O)Nc3cccc(F)c3)cc2)n2ncnc2n1	i
CCCc1cc(N(C)CCc2cn[nH]c2)nc(C)n1	i
CCCc1c(C)nc2ncnn2c1Sc1ccc(NS(=O)(=O)c2ccc(Cl)cc2)cc1	i
CCOC(=O)CCc1c(C)nc2nc(CNc3ccc(Cl)cc3)[nH]n2c1=O	+
CC(CC(C)(C)O)NCCc1nc(-c2ccccc2)cs1 (centres undefined)	i
CCCNc1nc(Nc2ccc(OC)cc2)c2cnn(-c3ccccc3)c2n1	+
CCOC(=O)CCc1c(C)nc2nc(CNc3ccc(F)cc3)[nH]n2c1=O	i
Cc1ccc(C2=CC(c3ccc(C)cc3)n3nc(NS(=O)(=O)c4ccccc4)nc3N2)cc1 (centres undefined)	+
CCc1ccc(NS(=O)(=O)c2ccc(C(=O)N(C)C)s2)cc1	i
Cc1ccc(NC(=O)CN2C(=O)c3cccnc3Sc3ccccc32)cc1F	+
Cc1cccc2c(=O)n(CCN3CCCC(c4ccccc4)C3)cnc12 (centres undefined)	i
CCOc1ccc(-c2c(Nc3ccccc3C)oc3c2c(=O)n(C)c(=O)n3C)cc1	i
COc1cccc(N2CCN(S(=O)(=O)c3cc(C(=O)N4CCCC4)cs3)CC2)c1	i
Cc1nn(Cc2nnc(SCC(=O)O)n2C)c(C)c1C	i
CCOC(=O)c1ccc(NC(=O)CN2CCN(Cc3ccc(C)cc3)S2(=O)=O)cc1	i
CN(C)c1ccc(CNC(=O)CN2C(=O)c3cccnc3Sc3ccccc32)cc1	+
CNC(=O)c1ccc(Cn2c(=O)c3cc(OC)c(OC)cc3n(CC(=O)NCC3CCCO3)c2=O)cc1 (centres undefined)	+
COCCNc1nc(Nc2ccc(OC)cc2)c2cnn(-c3ccccc3)c2n1	i
CCc1cc(Sc2ccc(NC(=O)Nc3ccc(Br)cc3)cc2)n2ncnc2n1	+
SMILES	FECH inh
Cn1ccnc1NC(=O)c1ccc(CN2CCC(Oc3ncccn3)CC2)cc1	i
CCc1nc(OCC(=O)NCc2ccccc2F)c2c(C)c(C)oc2n1	i
O=C(N[C@@H]1CCC[C@H]1OCc1ccccc1)c1cn[nH]n1	i
CCCc1c(C)nc2ncnn2c1Sc1ccccc1NC(=O)c1ccc(F)cc1	i
Cc1ccc(S(=O)(=O)N2CCC(n3c(-c4ccccc4)nc4cccnc43)CC2)cc1	i
CCc1ccccc1-c1c(-c2ccccc2)ncn1CCC(=O)OC	i
Cc1ccc(C2=CC(c3c(F)cccc3Cl)n3nc(NS(C)(=O)=O)nc3N2)cc1 (centres undefined)	+
Cc1cccc(N2C(=O)N(Cc3cc(F)cc(F)c3)c3ccccc3S2(=O)=O)c1	i
CC(=O)Nc1ccc(S(=O)(=O)N2CCN(c3nc(C)cc(N4CCOCC4)n3)CC2)cc1	i
CCOC(=O)Cn1c(=O)c2cnc(-c3ccc(C)cc3)nc2n(C)c1=O	i
COc1ccc(S(=O)(=O)Nc2cnc(N(CC(C)C)CC(C)C)c(C(=O)O)c2)cc1	+
CC1=NC2(CCN(C3CCN(C(=O)c4cccs4)CC3)CC2)C(=O)N1	i
Cc1ccc(C2(O)CCN(C(=O)c3c[nH]c4c(C)cccc4c3=O)CC2)nc1	i
CN(C)CCNC(=O)c1[nH]cnc1C(=O)NC1CCCCC1	i
CCN(Cc1ccccc1Cl)C(=O)CCNC(=O)c1ccccc1F	i
Cc1cccc(-n2cc(CNC(=O)C3CC(=O)N(CC(C)C)C3)cn2)c1 (centres undefined)	i
CCN1C(SCC(=O)Nc2cc(OC)cc(OC)c2)=NS(=O)(=O)c2ccccc21	i
CCCNc1nc(C(=O)OCC)nc2c1oc1ccccc12	i
CC(CCc1ccccc1)NC(=O)CC1CCN(S(=O)(=O)c2ccccc2)CC1 (centres undefined)	i
c1ccc(-c2ncc(Cn3ccnc3-c3ccccn3)s2)cc1	i
Cc1ccc(OCC(=O)Nc2ccccc2Sc2c(C)c(C)nc3ncnn23)cc1	i
CN(Cc1cc2cc(F)ccc2[nH]1)C(=O)C1CNCCO1 (centres undefined)	i
Cc1ccc(NC(=O)c2nc3ccccc3n(C)c2=O)c(C)c1	i
O=C(CN1c2ccc(F)cc2-c2ccccc2S1(=O)=O)Nc1ccccc1C(=O)N1CCCCC1	i
Cn1c(=O)cc(C(=O)N2CCOC(C(F)(F)F)C2)c2ccccc21 (centres undefined)	i
COc1ccccc1N1CCN(C(=O)CCc2nc(-c3cc4ccc(C)cc4[nH]c3=O)no2)CC1	+
